GRIN3A LBD mod: NR3A (human) ligand-binding domain modulation. NR3A LBD differential scanning fluorimetry, Tm shift; 0% = protein alone, 100% = glycine-bound protein. Tm shift relative to glycine control, % at 25 µM. 2.5% of 340,000 active. AID 1259313;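 active means melting temperature shift of at least 10% of the positive control shift, at one fixed dose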
NadD block: inhibitors of Staphylococcus aureus NadD; 0.78% of 360,000 active; purified NadD enzyme, colorimetric absorbance read-out; inhibition, % at 20 µM; in the data active means inhibition above about 26%
FAS-TE inh: blocks the thioesterase domain of human fatty acid synthase. AID 602261. P49327. 0.67% of 360,000 active. inhibition, % at 15 µM. recombinant FAS-TE, OMFH fluorogenic substrate, fluorescence endpoint;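 active means compounds whose normalised, plate-corrected inhibition of enzyme fluorescence in the single-dose primary screen is 50% or more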;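 further: 0% = DMSO with enzyme and 100% = substrate without enzyme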
rCAG binder: r(CAG) repeat RNA binding; TO-PRO-1 dye displacement fluorescence; AID 651821; inhibition, % at 3 µM; 1.3% of 370,000 active;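 active means inhibition above the plate cutoff, the mean of all test compounds on that plate plus 3 SD, cut at about 35% in these data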;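 further: 0% = DMSO alone and 100% = 100 µM mitoxantrone as full dye displacement; higher means more dye released from RNA so lower well fluorescence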
Numbers without * were called inactive. An excerpt weighted towards active compounds, which were near 4.3% of everything screened.

For CCCCn1c(-c2cccc(Br)c2)nc2cc3[nH]c(=O)c(C(C)C)nc3cc21 the results were GRIN3A LBD mod -18.8, NadD block 14.5, FAS-TE inh -10.4 and rCAG binder 7.3.
`CCOC(Cn1c(SCc2cc(C(C)=O)ccc2OC)nc2ccccc2c1=O)OCC` gave GRIN3A LBD mod 13.0*, NadD block 0.8, FAS-TE inh -14.8 and rCAG binder -2.4.
COc1ccc(Cn2c(O)c(C=Nc3ccc(O)cc3)c3ccccc3c2=O)cc1 was read as GRIN3A LBD mod 23.3*, NadD block 18.2, FAS-TE inh 30.6 and rCAG binder 21.8.
O=C(N/N=C/c1cccc([N+](=O)[O-])c1)c1ccc(COc2ccccc2-c2ccccc2)cc1 was read as GRIN3A LBD mod 16.1*, NadD block 21.6, FAS-TE inh 29.2 and rCAG binder 20.0.
For COc1ccccc1NS(=O)(=O)c1cccc(NC(=O)Nc2ccccc2)c1 the results were GRIN3A LBD mod 22.2*, NadD block -8.9, FAS-TE inh 13.1 and rCAG binder 18.4.
For CCC(=O)Nc1nnc(SCC(=O)c2ccc3c(c2)Cc2ccccc2-3)s1 the results were GRIN3A LBD mod 11.3*, NadD block 12.3, FAS-TE inh -2.8 and rCAG binder 3.9.
`Oc1ccc(N=Cc2ccc(O)c(O)c2)cc1` gave GRIN3A LBD mod -1.3, NadD block 28.8 and FAS-TE inh -2.0.
`O=C(O)/C(=C\c1cccc(F)c1)c1ccc(S(=O)(=O)N2CCCCC2)s1` gave GRIN3A LBD mod 0.8, NadD block -3.1, FAS-TE inh -7.6 and rCAG binder 34.5.
Screening COc1ccccc1NS(=O)(=O)c1ccc(NC(=O)N2CCCCC2)cc1 returned GRIN3A LBD mod 12.6*, NadD block -6.1, FAS-TE inh -3.8 and rCAG binder 4.1.
For COC(=O)C1=C(C)N(C)C(=NCc2ccc(C(F)(F)F)cc2)NC1c1ccc(Cl)cc1 (centres undefined) the results were rCAG binder 8.4.
For CCOC(=O)C1=NN(C(C)=O)C2(CC(=O)N(c3cc(C)cc(C)c3)C2=O)C1 (centres undefined) the results were GRIN3A LBD mod 13.4*, NadD block -6.3, FAS-TE inh -6.0 and rCAG binder -3.9.
For CCOC(=O)N1CCC(NC(=O)c2cc(S(=O)(=O)NCCc3ccccc3)ccc2F)CC1 the results were GRIN3A LBD mod -5.5, NadD block -5.6, FAS-TE inh -7.7 and rCAG binder -7.9.
For Clc1ccc(-c2cn3ccccc3n2)cc1 the results were GRIN3A LBD mod 1.8, NadD block -1.3, FAS-TE inh 1.6 and rCAG binder 5.9.
For O=C(Cn1nnc(-c2ccc(N3CCOCC3)cc2)n1)c1ccccc1 the results were rCAG binder 8.1.
For COc1ccc(C2CC(=O)C(c3ccc(C#N)cc3)=CN2Cc2ccccc2)cc1 (centres undefined) the results were rCAG binder 3.6.
For Cn1cc(/C=C2\SC(=S)N(NC(=O)c3cccc(Cl)c3)C2=O)c2ccccc21 the results were GRIN3A LBD mod 19.6*, NadD block 18.4, FAS-TE inh -43.5 and rCAG binder 3.2.
`CSc1nc(N(C)CCO)c2sc3nc(-c4ccco4)c4c(c3c2n1)CCC4` gave GRIN3A LBD mod -6.0, NadD block 9.5 and FAS-TE inh -9.1.
COc1ccc(/C=N/NC(=O)c2ccc(C)cc2)cc1CN1CCN(c2ccc(F)cc2)CC1 was read as GRIN3A LBD mod -1.1, NadD block 6.0 and FAS-TE inh 4.7.
Screening O=C(CN1C(=O)NC(Cc2c[nH]c3ccccc23)C1=O)Nc1ccc(Br)cc1F (centres undefined) returned GRIN3A LBD mod 12.4*, NadD block -2.7, FAS-TE inh 1.8 and rCAG binder 3.6.
`Cc1cc(N/N=C/c2ccc(O)cc2O)nc(-n2nc(C)cc2C)n1` gave GRIN3A LBD mod 27.4*, NadD block 6.6, FAS-TE inh -1.9 and rCAG binder 5.5.
`O=S1(=O)C=CCN1Cc1cn(Cc2ccc(C(F)(F)F)cc2)nn1` gave rCAG binder -0.6.
Screening O=S(=O)(N=C1C=CC(=NS(=O)(=O)c2ccccc2)c2ccccc21)c1ccccc1 returned NadD block 33.4*, FAS-TE inh 5.6 and rCAG binder 32.0.
Screening COC(=O)[C@]12C[C@H](CC(=O)NCc3ccc(OC)c(OC)c3)C(=O)N(Cc3ccccc3)C1=C[C@H](C1CCCC1)O[C@@H]2C returned rCAG binder 2.9.

High-throughput results from PubChem BioAssay.
